Among the test systems are HCT-15 colon; HT29 colon; SNB-75 CNS; SNB-19 CNS; U251 CNS; PC-3 prostate; SK-MEL-5 melanoma; UACC-62 melanoma; LOX IMVI melanoma; SK-MEL-28 melanoma; SK-MEL-2 melanoma; EKVX NSCLC; SN12C renal; UO-31 renal; TK-10 renal; CAKI-1 renal; A498 renal; HL-60(TB) leukemia; CCRF-CEM leukemia; ACHN renal.
What all share (assay): NCI-60 one-dose screen, 48 h (100 = growth as untreated, 0 = no growth, -100 = all killed)
Common to all, as to conditions: 10 µM unless noted

Each structure is given as a SMILES string. Where “and” joins values, the source holds several entries; their conditions need not be identical. Equal entries are not always repeated. About 83,000 compounds went through this panel and 20% of them were active in at least one assay; those are over-represented in the sample as a whole.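 Values shown are percent growth following 48 h exposure of cells in 96-well plates to a single concentration of compound; below 10 was considered active.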 A number with no mark means an inactive call. Calls of active or inactive are those of the source.

In PubChem BioAssay (NCI) one finds growth data, which are given here for eight compounds.

As to `Cc1cc[c-]cc1.Fc1c[c-]c(-c2ccccn2)c(F)c1.[Pt+2].c1ccc([PH+](c2ccccc2)c2ccccn2)cc1`, the growth with HCT-15 colon is 74.1%; with HT29 colon, 22.9%; in the assay on SNB-75 CNS, 22.7%; with SNB-19 CNS it was 49.5%; with U251 CNS, 27%; with PC-3 prostate it was 37.4%. Besides, the growth was 77.5% in the assay with SK-MEL-5 melanoma; 64.5% in the assay with UACC-62 melanoma; 31.2% in the assay on LOX IMVI melanoma; 39.4% in the assay with SK-MEL-28 melanoma; 71.8% with SK-MEL-2 melanoma; 65.3% with EKVX NSCLC. The growth in the assay with SN12C renal is 52.1%; with UO-31 renal, 58.4%; in the assay on TK-10 renal, 75.9%; with CAKI-1 renal, 54.7%; with A498 renal it was 82.7%; in the assay with HL-60(TB) leukemia, 38.2%. Further, the growth in the assay on CCRF-CEM leukemia was 19.9%.
`N#CCCc1ccccc1`: the growth in the assay with HCT-15 colon was 98.3%; with HT29 colon, 104%; with SNB-75 CNS, 86.3%; with SNB-19 CNS, 97.7%; in the assay on U251 CNS it was 105%; in the assay with PC-3 prostate it was 108%. Also, the growth was 99.6% in the assay with SK-MEL-5 melanoma; 97.2% in the assay with UACC-62 melanoma; 102% in the assay on LOX IMVI melanoma; 108% with SK-MEL-28 melanoma; 121% with SK-MEL-2 melanoma; 103% with EKVX NSCLC. For the same compound, the growth with SN12C renal is 103%; in the assay on UO-31 renal, 85%; in the assay with TK-10 renal it was 113%; in the assay on ACHN renal, 98.4%; with CAKI-1 renal, 98.2%; in the assay with HL-60(TB) leukemia, 103%. Further, the growth in the assay with CCRF-CEM leukemia is 96.2%.
Consider `Cc1cc(N(CCCl)CCCl)ccc1/C=N\NC(=O)c1cccnc1`, for which the growth is 93% and 85.1% in the assay with HCT-15 colon; 90.9% and 101% with HT29 colon; 71.5% and 86.4% in the assay on SNB-75 CNS; 94.1% and 105% with SNB-19 CNS; 82.9% and 93.2% with U251 CNS; 84.3% and 77.6% with PC-3 prostate. Moreover, the growth in the assay with SK-MEL-5 melanoma is 88.8% and 79.1%; with UACC-62 melanoma it was 45% and 60.5%; with LOX IMVI melanoma, 69.4%; with SK-MEL-28 melanoma it was 108% and 97.8%; with SK-MEL-2 melanoma, 77.4% and 114%; with EKVX NSCLC, 97.9% and 95.8%. For the same compound, the growth in the assay with SN12C renal is 67.8% and 75.5%; with UO-31 renal, 80.3% and 83.4%; with TK-10 renal, 89.2% and 103%; in the assay on ACHN renal, 72.6% and 84%; in the assay with CAKI-1 renal, 36.2% and 41.5%; with HL-60(TB) leukemia, 60%. Moreover, in the assay on CCRF-CEM leukemia, the growth was 60.2% and 62.1%.
As for `C[C@@H]1C/C=C\C(=O)O[C@H](/C=C/C#C/C=C/C(C)(C)[C@@H](O)c2cccc(O)c2Br)[C@@H](C)/C=C/[C@H](C)C[C@H](OC(N)=O)C1`, the growth was 2.46% (active) with HCT-15 colon; 5.59% (active) in the assay on HT29 colon; 32.7% with SNB-75 CNS; 53.6% in the assay with SNB-19 CNS; 24.5% in the assay with U251 CNS; 33.5% in the assay on PC-3 prostate. Further, the growth in the assay with SK-MEL-5 melanoma was -61.5% (active); in the assay with UACC-62 melanoma, -41.8% (active); in the assay with LOX IMVI melanoma, -2.94% (active); in the assay on SK-MEL-28 melanoma it was 35.5%; with SK-MEL-2 melanoma, 15.1%; in the assay on EKVX NSCLC, 22%. The growth with SN12C renal was 36.4%; with UO-31 renal, 3.1% (active); with TK-10 renal, 43.5%; in the assay with ACHN renal, 35%; in the assay with CAKI-1 renal it was 6.13% (active); in the assay with HL-60(TB) leukemia it was 3.08% (active). Moreover, in the assay on CCRF-CEM leukemia, the growth is 25.7%.
For `COc1ccc2c(c1)c(-c1nc(-c3cn(C)c4ncccc34)cs1)cn2CCCCN1CCOCC1`, the growth is -42.1% (active) with HCT-15 colon; -87.8% (active) in the assay with HT29 colon; 43.6% with SNB-75 CNS; 35.1% with SNB-19 CNS; -55.3% (active) in the assay with U251 CNS; 31.3% in the assay on PC-3 prostate. Also, the growth was 14.5% in the assay on SK-MEL-5 melanoma; 3.59% (active) in the assay on UACC-62 melanoma; -78.8% (active) in the assay with LOX IMVI melanoma; -93.5% (active) in the assay with SK-MEL-28 melanoma; 64.4% in the assay with SK-MEL-2 melanoma; 60.2% in the assay with EKVX NSCLC. For the same compound, the growth in the assay with SN12C renal was 68%; in the assay on UO-31 renal it was 34%; in the assay on TK-10 renal, 69.9%; in the assay on CAKI-1 renal, 41.4%; in the assay on A498 renal, 58.1%; with HL-60(TB) leukemia it was 24.7%. In the assay with CCRF-CEM leukemia, the growth was 2.06% (active).
On to `N[C@@H](CCC(=O)CCl)C(=O)O`, for which the growth with HCT-15 colon was 93.7% [20 µM]; in the assay on HT29 colon, 94.2% [20 µM]; in the assay with SNB-75 CNS it was 66.9% [20 µM]; with SNB-19 CNS, 93.4% [20 µM]; in the assay with U251 CNS, 96.5% [20 µM]; with PC-3 prostate, 100% [20 µM]. Further, the growth in the assay with SK-MEL-5 melanoma was 101% [20 µM]; in the assay with UACC-62 melanoma, 92.1% [20 µM]; in the assay with LOX IMVI melanoma it was 96.7% [20 µM]; in the assay on SK-MEL-28 melanoma it was 103% [20 µM]; with SK-MEL-2 melanoma it was 87.6% [20 µM]; with EKVX NSCLC it was 101% [20 µM]. Further, the growth in the assay with SN12C renal was 89% [20 µM]; with UO-31 renal it was 91% [20 µM]; in the assay on TK-10 renal it was 101% [20 µM]; in the assay on ACHN renal, 97.9% [20 µM]; in the assay with CAKI-1 renal it was 97% [20 µM]; in the assay with A498 renal it was 110% [20 µM]. For the same compound, the growth in the assay with CCRF-CEM leukemia is 97.6% [20 µM].
For the compound `Oc1ccccc1C=NCCN=Cc1ccccc1O.[Fe]`, the growth was 101% in the assay with HCT-15 colon; 72.4% in the assay with HT29 colon; 77.2% with SNB-75 CNS; 87.1% in the assay on SNB-19 CNS; 26.4% in the assay with U251 CNS; 79.2% in the assay on PC-3 prostate. The growth in the assay with SK-MEL-5 melanoma is 66.5%; in the assay with UACC-62 melanoma, 58.4%; in the assay on LOX IMVI melanoma, -80.2% (active); with SK-MEL-28 melanoma, 117%; in the assay on SK-MEL-2 melanoma, 92.4%; in the assay on EKVX NSCLC it was 110%. Moreover, the growth was 52% in the assay on SN12C renal; 72.3% in the assay on UO-31 renal; 115% in the assay with TK-10 renal; 98.1% with CAKI-1 renal; 65.5% in the assay with A498 renal; 44.5% in the assay on HL-60(TB) leukemia. The growth in the assay with CCRF-CEM leukemia was -32.9% (active).
For `CCCC[C@H]1C(=O)O[C@H](C)[C@H](NC(=O)c2cccc(NC=O)c2O)C(=O)O[C@@H](C)[C@@H]1OC(=O)CC(C)C`, the growth in the assay on HCT-15 colon is 39.9%; in the assay with HT29 colon it was 49.5%; with SNB-75 CNS it was 56.8%; with SNB-19 CNS, 44.4%; in the assay on U251 CNS, 42.9%; in the assay with PC-3 prostate, 32.9%. Further, the growth is -5.18% (active) in the assay with SK-MEL-5 melanoma; 34% with UACC-62 melanoma; 32.9% with LOX IMVI melanoma; 83.9% in the assay on SK-MEL-28 melanoma; 93.4% with SK-MEL-2 melanoma; 57.7% in the assay with EKVX NSCLC. Further, the growth in the assay with SN12C renal was 59.6%; with UO-31 renal, 57.3%; with TK-10 renal, 49.8%; with ACHN renal, 56.6%; in the assay on CAKI-1 renal, 34.5%; in the assay with HL-60(TB) leukemia it was 37%. Besides, in the assay on CCRF-CEM leukemia, the growth was 28.7%.
